# Data from PubChem BioAssay (NCI).
# About 79,000 compounds went through this panel and 15% of them were active in at least one assay; those are over-represented in the sample as a whole. Values without a mark were called inactive. Activity calls are given as the source filed them. Rule as the data show it: active = growth inhibition above about 70%; inactive = the rest.
# Experiments:
# [1] = NCI Yeast Anticancer Drug Screen. Data for the rad50 strain (AID 155);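 also: 0% = growth of vehicle-only cultures of the same strain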; settings: S. cerevisiae rad50 strain growth inhibition, stronger effect = higher value
# How it was run: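 Vehicle-treated cultures provide the reference for the growth inhibition reported for compound-exposed, repair-deficient yeast.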
# [2] = NCI Yeast Anticancer Drug Screen. Data for the mec2-1 strain (AID 157); settings: S. cerevisiae mec2-1 strain, stronger effect = higher value
# How it was run: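 Strain: mec2-1 (DNA repair/cell cycle alteration). Compound exposure, then growth measured; inhibition expressed relative to vehicle.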
# [3] = NCI Yeast Anticancer Drug Screen. Data for the sgs1 mgt1 strain (AID 161);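 also: 0% = growth of cultures given vehicle only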; settings: S. cerevisiae sgs1 mgt1 strain, stronger effect = higher value
# How it was run: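 Read-out: growth inhibition vs vehicle controls. Cells: mutant yeast strain deficient in DNA damage repair.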
# [4] = NCI Yeast Anticancer Drug Screen. Data for the cln2 rad14 strain (AID 165);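 also: 0% = growth equal to vehicle treated cultures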; settings: S. cerevisiae cln2 rad14 strain, stronger effect = higher value
# How it was run: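 Compounds are applied to the cln2 rad14 yeast strain, and growth is then compared with that of vehicle-treated cultures to give inhibition.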
# [5] = NCI Yeast Anticancer Drug Screen. Data for the bub3 strain (AID 167); settings: S. cerevisiae bub3 mutant strain, stronger effect = higher value
# How it was run: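 Mutant yeast screening strain plus compound; vehicle-treated cultures serve as the 0% inhibition reference.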
# [6] = NCI Yeast Anticancer Drug Screen. Data for the mlh1 rad18 strain (AID 175); settings: S. cerevisiae mlh1 rad18 strain growth inhibition, stronger effect = higher value
# How it was run: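 Read-out is yeast growth inhibition, calculated against vehicle-only controls. The compound was applied to a strain engineered with DNA damage repair alterations.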
# [7] = at 5.0 µM (retest, dose inferred, filed as 0.5)
# [8] = at 50.0 µM (retest, dose inferred, filed as 5.0)
Compound,"growth inhibition [1, 7]","growth inhibition [1, 8]",growth inhibition ([1]; at 50.0 µM),"growth inhibition [2, 7]","growth inhibition [2, 8]",growth inhibition ([2]; at 50.0 µM),"growth inhibition [3, 7]","growth inhibition [3, 8]",growth inhibition ([3]; at 50.0 µM),"growth inhibition [4, 7]","growth inhibition [4, 8]",growth inhibition ([4]; at 50.0 µM),"growth inhibition [5, 7]","growth inhibition [5, 8]",growth inhibition ([5]; at 50.0 µM),"growth inhibition [6, 7]","growth inhibition [6, 8]",growth inhibition ([6]; at 50.0 µM)
CCC[CH2][Sn]([CH2]CCC)([O]C(=O)c1cc(OC)c(OC)c(OC)c1)[O]C(=O)c1cc(OC)c(OC)c(OC)c1,96% (active),96% (active),71.9% (active),96% (active),96% (active),84.7% (active),94% (active),94% (active),74.8% (active),95% (active),95% (active),80% (active),97% (active),97% (active),74.8% (active),96% (active),96% (active),78.5% (active)
CCCCCSc1nc2ncnc(N)c2[nH]1,1%,4%,6.25%,1%,9%,-2.95%,-10%,-2%,1.65%,4%,6%,28.9%,7%,16%,-5.5%,0%,8%,-14.5%
Nc1ccc(N=Nc2ccccc2)c2ccccc12,9%,96% (active),97.8% (active),0%,98% (active),99% (active),3%,98% (active),98.5% (active),0%,97% (active),98.5% (active),2%,99% (active),98.3% (active),4%,98% (active),97.6% (active)
C/C(=N\NC(=S)N/N=C(\C)c1ccccn1)c1ccccn1,93% (active),99% (active),88.2% (active),90% (active),99% (active),91.5% (active),88% (active),99% (active),84.7% (active),93% (active),98% (active),88.2% (active),95% (active),99% (active),87.9% (active),93% (active),99% (active),83% (active)
Clc1ccc(CSc2ncnc3c2ncn3C2CCCCO2)cc1 (stereo not given),-5%,97% (active),97.5% (active),-7%,96% (active),97.5% (active),15%,92% (active),97.5% (active),-20%,88% (active),94.3% (active),-15%,78% (active),95.8% (active),3%,96% (active),97% (active)
CCC#CC(O)(C(=O)OCC)C1CCCC1 (stereo not given),-148%,-161%,-1.05%,-50%,-51%,13.5%,-59%,-64%,-0.35%,-57%,-59%,33.5%,-67%,-85%,18.4%,-115%,-115%,7.9%
CC12OC(=O)C(C(N)=O)=C1C=C(c1ccccc1)CC2c1ccccc1 (stereo not given),-1%,23%,65%,12%,53%,43.9%,-5%,67%,86.8% (active),-3%,21%,82.5% (active),-4%,60%,87.5% (active),11%,83% (active),86.1% (active)
C#CCCCCCOC(=O)c1cc([N+](=O)[O-])cc([N+](=O)[O-])c1,97% (active),99% (active),98.5% (active),99% (active),99% (active),99% (active),99% (active),99% (active),99% (active),95% (active),98% (active),98.1% (active),98% (active),99% (active),99.2% (active),99% (active),99% (active),98% (active)
CSC(SC)(C(=O)O)c1cc(C)no1,-7%,-23%,19.4%,-17%,-2%,16.6%,-17%,-15%,2.55%,-7%,10%,45.2%,14%,7%,5.2%,-2%,-21%,1.2%
O=C1/C(=C\c2ccc(Cl)cc2Cl)Sc2scc(-c3cccc([N+](=O)[O-])c3)[n+]21,17%,98% (active),85.6% (active),36%,99% (active),86.1% (active),69%,98% (active),89.9% (active),28%,97% (active),88.5% (active),96% (active),97% (active),85.5% (active),23%,99% (active),90.9% (active)
